This is part of a sample that, as a whole, favours compounds with a hit. Of some 83,000 tested, about 20% had one in any assay.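 48-hour exposure, single concentration, 96-well plates; percent growth endpoint where 0 means no net growth. Active: below 10.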 Active and inactive are the calls of the source.
Each compound was assayed on MDA-MB-468 breast (assay: NCI-60 one-dose screen, 48 h (100 = growth as untreated, 0 = no growth, -100 = all killed)). Settings: 10 µM unless noted.

Compound	growth
CCOC(=O)c1sc(NS(=O)(=O)c2ccccc2)nc1C	106% (inactive)
COc1cc(/C=N/Nc2ccnc3cc(Cl)ccc23)cc(OC)c1O	-72.1% (active)
CNC(=O)c1c(NC(=O)c2cccc(C(F)(F)F)c2)sc2c1CCC(=O)C2	-28% (active)
CC(C)C[C@H](NC(=O)[C@@H](Cc1ccccc1)n1ccc(Nc2ccccc2)cc1=O)B(O)O	-19.8% (active)
Cc1cc(C(c2ccccc2)c2ccccc2)ccc1NS(=O)(=O)c1ccccc1	111% (inactive)
COc1cc(-c2nc3ccc(C)cc3[nH]2)ccc1OCc1nnc(-c2ccc(CC(C)C)cc2)o1	116% (inactive)
Cc1ccc2nc(NC(=O)CSc3nc(Cl)c(C#N)c(-c4ccccc4)n3)sc2c1	87.5% (inactive)
O=C(CNC1CCCCC1)Nc1ccc(-c2nc3ccccc3s2)cc1	35.9% (inactive)
C#Cc1cc2c(N)c(C(=O)c3cc(OC)c(OC)c(OC)c3)[nH]c2cc1OC	9.88% (active)
CCCC(=O)NC(c1ccc(N(CC)CC)cc1)c1cc(C)c2cccnc2c1O (stereo unspecified)	-16.1% (active)
Cc1cc(Br)c(C)cc1Br	92.2% (inactive)
COc1cc2nc(Cl)nc(Nc3cccc(C4=Nc5c(N)nc(N)nc5NC(c5ccc(Br)cc5)C4)c3)c2cc1OC (stereo unspecified)	90.3% (inactive)
N#Cc1nc(-c2ccccc2)oc1N1CCC(C2(C(F)(F)F)N=N2)CC1	112% (inactive)
COC1/C=C/OC2(C)Oc3c(C)c(O)c4c(O)c(c(/C=N/N(c5ccccc5)c5ccccc5)c(O)c4c3C2=O)NC(=O)C(C)=C/C=C/C(C)C(O)C(C)C(O)C(C)C(OC(C)=O)C1C (stereo unspecified)	-44.7% (active)
CCOC(=O)C1=C(C)NC(C)=C(C(=O)OC(C)C)C1c1cccc(C#N)c1 (stereo unspecified)	79.4% (inactive)
O=C(CCCCCCN1CC(=O)N2[C@@H](C3CC3)c3[nH]c4ccccc4c3C[C@H]2C1=O)NO	64.6% (inactive)
O=C1/C(=C\c2cccnc2)SC(=S)N1CCc1ccc(O)cc1	35.2% (inactive)
O=c1[nH]cnc2nc[nH]c12	100% (inactive)
CCOC(=O)c1ccc(NC(=O)CSC(N)=O)cc1	108% (inactive)
NC1=NC(=O)C(c2ccccc2)(c2ccccc2)S1	111% (inactive)
C[C@@H]1CC2C3C[C@H](F)C4=CC(=O)C=C[C@]4(C)[C@@]3(F)[C@@H](O)C[C@]2(C)[C@@]1(O)C(=O)CO (stereo partly specified)	102% (inactive)
COc1ccc(OC)c(Nc2nc(-c3c(C)nc4sccn34)cs2)c1	24.5% (inactive)
COC(=O)/C=C1/SC(=Nc2ccc([N+](=O)[O-])cc2)N(CCc2c[nH]c3ccc(O)cc23)C1=O	56.8% (inactive)
CCCCCCCCCCCCCCCCN=C(CC(=O)O)C(=O)O	95.2% (inactive)
CCCCC1=C(Br)C(=O)c2ncccc2C1=O	84.2% (inactive)
COc1cccc(/C=C/C(=O)Nc2cc(OC)c3c(c2)OCO3)c1	92.6% (inactive)
